# PubChem BioAssay (NCATS)
# “And” between values parts separate entries of the source, which are not always exact repeats. Equal entries are not always repeated. Results filed as inconclusive are left out. A number with no mark means an inactive call. The source made the active and inactive calls. Calls follow the shape of the dose curve; as a rule, active = well fitted curve in the direction sought with a large enough effect; inconclusive = small, poorly fitted or top-dose-only effect, or another doubt; inactive = no such curve, though single readings can be large; an effect the other way counts as inactive or inconclusive.
# Key:
# [1] = qHTS assay to identify inhibitors of the type 1 interferon - major histocompatibility complex class I in skeletal muscle: Counter screen cell viability and HiBit confirmation (AID 1347412); details: iHSKM muscle cells + IFN-b, HiBiT or CellTiter-Glo, 24 h; for activity change, negative = inhibition: at 45.9 µM (top of the series); as to all read-outs here: nearly all actives have a fitted effect of over 60% in size
# Method in brief: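 Myoblasts (C25cl48, HLA-B HiBiT) seeded in medium without dexamethasone, IFN-b 4 ng/ml added except unstimulated columns; 1 hr later compounds pinned (12-pt 1:3, top 46 uM final). Incubated 24 hrs, lysed 10 min, luminescence measured.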
# [2] = system: Tov-21-G; assay: Primary qHTS to identify gynecologic anti-cancer compounds using libraries of approved drugs and bioactive compounds (AID 1345084); details: Gynecologic cancer cell panel viability, ATPlite luminescence, 48 h; series mostly up to 57.5 µM; also: nearly all actives have a fitted effect of over 55% in size
# Method in brief: (§1)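 Luminescence from the ATPlite ATP-monitoring reagent indicates viable cell number; lower signal means cytotoxicity. Cells received compound 16 h after seeding and were exposed for 48 h across five concentrations.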
# [3] = system: astro; assay: Drug repurposing screens with cells derived from glioblastoma tumor samples (AID 1345199); details: viability, ATP luminescence, 48 h; series mostly up to 45.9 µM; also: nearly all actives have a fitted effect of over 40% in size
# Method in brief: (§2)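 Four patient lines of CD133+ GBM neurospheres were screened at several concentrations; hits were retested in those lines plus three slower-growing GBM lines, using 48-hour treatment and ATP-based viability.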
# [4] = system: Tov112D; assay: Primary qHTS to identify gynecologic anti-cancer compounds using libraries of approved drugs and bioactive compounds (AID 1345084); details: Gynecologic cancer cell panel viability, ATPlite luminescence, 48 h; series mostly up to 57.5 µM; also: nearly all actives have a fitted effect of over 55% in size
# Method in brief: as §1
# [5] = Drug repurposing screens with cells derived from glioblastoma tumor samples (AID 1345199); details: GBM patient neurospheres viability, ATP luminescence, 48 h; also: nearly all actives have a fitted effect of over 40% in size
# Method in brief: as §2
# [6] = system: SKOV3; assay: Primary qHTS to identify gynecologic anti-cancer compounds using libraries of approved drugs and bioactive compounds (AID 1345084); details: Gynecologic cancer cell panel viability, ATPlite luminescence, 48 h; series mostly up to 57.5 µM; also: nearly all actives have a fitted effect of over 55% in size
# Method in brief: as §1
# [7] = at 46.1 µM (top of the series), tumour line C
# [8] = at 20 µM (top of the series), tumour line C
# [9] = at 21.2 µM (top of the series), tumour line B
# [10] = at 21.2 µM (top of the series), tumour line D
# [11] = at 21.3 µM (top of the series), tumour line A
# [12] = at 45.9 µM (top of the series), tumour line B
# [13] = at 45.9 µM (top of the series), tumour line D
# [14] = at 46 µM (top of the series), tumour line A
# % is scaled to controls: 0 for no effect and ±100 for the full control effect; potency is read from the fitted curve at half-maximal effect.
compound,measurement,setting,value
CC[C@H](CO)Nc1nc(NCc2ccccc2)c2ncn(C(C)C)c2n1,Potency,[1]; HiBiT,17.6 µM (active)
same,"activity change, negative = inhibition",[1]; Viability,-8.22%
C=CC(=O)Nc1cc2c(Nc3ccc(F)c(Cl)c3)ncnc2cc1C#CC(C)(C)N1CCN(C)CC1,Potency,[1]; Viability,22.2 µM (active)
Cc1ccc(-c2ncn(-c3ccc(Nc4nccc(-c5cccc(N6CCOCC6)c5)n4)cc3)n2)cn1,Potency,[1]; HiBiT,2.49 µM (active)
same,"activity change, negative = inhibition",[1]; Viability,-8.69%
O=c1[nH]nc(Sc2ncc([N+](=O)[O-])s2)n1-c1ccc2c(c1)OCCO2,Potency,[1]; HiBiT,14 µM (active)
Cn1cncc1[C@@](N)(c1ccc(Cl)cc1)c1ccc2c(c1)c(-c1cccc(Cl)c1)cc(=O)n2C,"activity change, negative = inhibition",[1]; HiBiT,-17.7%
same,"activity change, negative = inhibition",[1]; Viability,-17.4%
C[C@@]12O[C@@H](C[C@]1(O)CO)n1c3ccccc3c3c4c(c5c6ccccc6n2c5c31)CNC4=O,Potency,[1]; HiBiT,0.701 µM (active)
same,"activity change, negative = inhibition",[1]; Viability,-0.759%
CC1(C)CCC(c2ccc(Cl)cc2)=C(CN2CCN(c3ccc(C(=O)NS(=O)(=O)c4ccc(N[C@H](CCN5CCOCC5)CSc5ccccc5)c(S(=O)(=O)C(F)(F)F)c4)cc3)CC2)C1,Potency,[2],inactive
CC[C@H]1CN2CCc3cc(OC)c(OC)cc3[C@H]2C[C@@H]1C[C@@H]1NCCc2cc(OC)c(OC)cc21,Potency,[3],0.447 µM (active)
Nc1ncnc2c1c(-c1cccc(OCc3ccccc3)c1)cn2C1CC(CN2CCCC2)C1 (centres undefined),Potency,[4],inactive
same,Potency,[1]; HiBiT,22.2 µM (active)
CC(C)C[C@H](NC(=O)CNC(=O)c1cc(Cl)ccc1Cl)B(O)O,Potency,[1]; HiBiT,0.557 µM (active)
COC(=O)C[C@](O)(CCCC(C)(C)O)C(=O)O[C@@H]1C(OC)=C[C@]23CCCN2CCc2cc4c(cc2[C@H]13)OCO4,"activity, negative = cell killing",[5]; [7],-97.3%
same,Potency,[5]; tumour line A,0.224 µM (active)
same,Potency,[5]; tumour line B,0.316 µM (active)
same,Potency,[5]; tumour line D,1 µM (active)
same,Potency,[3],0.251 µM (active)
same,Potency,[1]; HiBiT,0.279 µM (active)
same,"activity change, negative = inhibition",[1]; Viability,0.0855%
COc1ccc(CC2c3cc(OC)c(OC)cc3CC[N+]2(C)CCC(=O)OCCCCCOC(=O)CC[N+]2(C)CCc3cc(OC)c(OC)cc3C2Cc2ccc(OC)c(OC)c2)cc1OC (centres undefined),"activity, negative = cell killing",[5]; [8],-5.82%
same,"activity, negative = cell killing",[5]; [9],-8.61%
same,"activity, negative = cell killing",[5]; [10],-8.93%
same,"activity, negative = cell killing",[5]; [11],-14%
same,Potency,[3],inactive
COc1c(N2C[C@@H]3CCCN[C@H]3C2)c(F)cc2c(=O)c(C(=O)O)cn(C3CC3)c12,"activity, negative = cell killing",[5]; [12],6.2% and 1.37%
same,"activity, negative = cell killing",[5]; [13],-16.2% and 10%
same,"activity, negative = cell killing",[5]; [14],-18.3%
same,"activity, negative = cell killing",[5]; [7],4.44% and 2.53%
same,Potency,[3],inactive
CC(C)[C@H](C(=O)Nc1ccc(C(=O)NO)cc1)c1ccccc1,Potency,[1]; HiBiT,1.11 µM (active)
same,"activity change, negative = inhibition",[1]; Viability,-7.44%
O=c1[nH]c(=O)n(C2CCCO2)cc1F (centres undefined),"activity, negative = cell killing",[5]; [12],-6.45%
same,"activity, negative = cell killing",[5]; [13],-14.2%
same,"activity, negative = cell killing",[5]; [14],-9.36%
same,"activity, negative = cell killing",[5]; [7],-4%
same,Potency,[3],inactive
Nc1ccn([C@@H]2CS[C@H](CO)O2)c(=O)n1,"activity, negative = cell killing",[5]; [12],-9.03%
same,"activity, negative = cell killing",[5]; [13],-12.1%
same,"activity, negative = cell killing",[5]; [14],-14.9%
same,"activity, negative = cell killing",[5]; [7],6.78%
same,Potency,[3],inactive
CC(C)(C)c1cnc(CSc2cnc(NC(=O)C3CCNCC3)s2)o1,Potency,[1]; HiBiT,0.351 µM (active)
same,"activity change, negative = inhibition",[1]; Viability,9.32%
COCCn1c2c([n+](Cc3cnccn3)c1C)C(=O)c1ccccc1C2=O,Potency,[1]; HiBiT,1.98 µM (active)
same,Potency,[1]; Viability,2.49 µM (active)
C[C@H]1C[C@@H]2[C@@H]([C@@H](O)C[C@@]3(C)[C@H]2CC[C@]3(O)C(=O)CO)[C@@]2(C)C=CC(=O)C=C12,"activity, negative = cell killing",[5]; [8],-10.7%
same,"activity, negative = cell killing",[5]; [9],-18.9%
same,"activity, negative = cell killing",[5]; [10],-26.6%
same,"activity, negative = cell killing",[5]; [11],-9.28%
same,Potency,[3],inactive
CC=CC1=C(C(=O)O)N2C(=O)[C@H](NC(=O)[C@H](N)c3ccc(O)cc3)[C@@H]2SC1,"activity, negative = cell killing",[5]; [12],-15%
same,"activity, negative = cell killing",[5]; [13],-0.836%
same,"activity, negative = cell killing",[5]; [14],-26.1%
same,"activity, negative = cell killing",[5]; [7],-17.4%
same,Potency,[3],inactive
Cc1cc(Nc2cc(NC(=O)c3c(Cl)cccc3Cl)ccn2)nc(N)n1,Potency,[1]; HiBiT,2.79 µM (active)
same,"activity change, negative = inhibition",[1]; Viability,21.4%
CN(c1ncccc1CNc1nc(Nc2ccc3c(c2)CC(=O)N3)ncc1C(F)(F)F)S(C)(=O)=O,Potency,[1]; HiBiT,4.97 µM (active)
same,"activity change, negative = inhibition",[1]; Viability,13.6%
Fc1cc(-c2cccc3ncc(-c4cnn(C5CCNCC5)c4)nc23)cc(F)c1CN1CCOCC1,Potency,[6],12.6 µM (active)
same,Potency,[2],11.2 µM (active)
same,Potency,[1]; HiBiT,19.8 µM (active)
CN1CCN(c2cc(C(=O)Nc3ccc4c(c3)-c3c(c(C(N)=O)nn3-c3ccc(F)cc3)CC4)c(Cl)cn2)CC1,Potency,[1]; HiBiT,22.2 µM (active)
same,Potency,[1]; Viability,27.9 µM (active)
CC(C)c1ccc(Cn2ccc3c4c(N)nc(NC5CC5)nc4ccc32)cc1,Potency,[1]; HiBiT,17.6 µM (active)
same,Potency,[1]; Viability,27.9 µM (active)
COC(=O)[C@]12CCC(C)(C)C[C@@H]1[C@@H]1C(=O)C=C3[C@@]4(C)C=C(C#N)C(=O)C(C)(C)[C@@H]4CC[C@@]3(C)[C@]1(C)CC2,Potency,[3],3.16 µM (active)
CS(=O)(=O)N1CCN(Cc2cc3nc(-c4cccc5[nH]ncc45)nc(N4CCOCC4)c3s2)CC1,Potency,[6],2.51 µM (active)
same,Potency,[4],inactive
CC[C@@H]1C(=O)N(C)c2cnc(Nc3ccc(C(=O)NC4CCN(C)CC4)cc3OC)nc2N1C1CCCC1,"activity change, negative = inhibition",[1]; Viability,-4.51%
CC(C)(C)c1cc(C(C)(C)C)c(NC(=O)c2c[nH]c3ccccc3c2=O)cc1O,"activity change, negative = inhibition",[1]; HiBiT,-18%
same,"activity change, negative = inhibition",[1]; Viability,-12%
CC1(C)O[C@@H]2C[C@@H]3[C@H]4C[C@@H](F)C5=CC(=O)C=C[C@]5(C)[C@@]4(F)[C@@H](O)C[C@]3(C)[C@]2(C(=O)CO)O1,"activity, negative = cell killing",[5]; [12],-7.89%
same,"activity, negative = cell killing",[5]; [13],-1.99%
same,"activity, negative = cell killing",[5]; [14],-7.12%
same,"activity, negative = cell killing",[5]; [7],2.95%
same,Potency,[3],inactive
CC(C)(C)NC(=O)[C@H]1CN(Cc2cccnc2)CCN1C[C@@H](O)C[C@@H](Cc1ccccc1)C(=O)N[C@H]1c2ccccc2C[C@H]1O,"activity, negative = cell killing",[5]; [7],35.7%
same,Potency,[5]; tumour line A,17.8 µM (active)
COc1cc(C(C)C)c2c(c1)S(=O)(=O)N(COc1cc(=O)n3cccc(OCCN4CCCCC4)c3n1)C2=O,"activity change, negative = inhibition",[1]; Viability,-20.7%
O=C(CCCCCCC(=O)Nc1ccc([C@H]2O[C@@H](CSc3nc(-c4ccccc4)c(-c4ccccc4)o3)C[C@@H](c3ccc(CO)cc3)O2)cc1)NO,Potency,[4],inactive
CN1c2cc(O)c(N=NC(N)=O)cc2CC1S(=O)(=O)O (centres undefined),"activity, negative = cell killing",[5]; [12],-14.6%
same,"activity, negative = cell killing",[5]; [13],7.92%
same,"activity, negative = cell killing",[5]; [7],-16.8%
same,Potency,[3],inactive
O=C(O)CO.[NH2-].[NH2-].[Pt+2],"activity, negative = cell killing",[5]; [12],-16.9%
same,"activity, negative = cell killing",[5]; [13],26.7%
same,"activity, negative = cell killing",[5]; [14],-24.8%
same,"activity, negative = cell killing",[5]; [7],-11%
same,Potency,[3],inactive
c1cc(-c2cnn3cc(-c4ccc(OCCN5CCCCC5)cc4)cnc23)ccn1,Potency,[1]; HiBiT,14 µM (active)
